# Source: PubChem
# In the library only some 1.7% were active in any assay of this set; here they are far more common.
# RecA intein inh – blocks M. tuberculosis RecA intein splicing; actives 0.75% (n = 290,000); P9WHJ3; AID 2221; inhibition, % (concentration not given with the values); cell-free RecA intein splicing, fluorescence; in the data active = inhibition above about 30%;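 also: 0% = vehicle wells and 100% = reference inhibitor control wells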
# Target sequence (P9WHJ3 whole entry, looked up): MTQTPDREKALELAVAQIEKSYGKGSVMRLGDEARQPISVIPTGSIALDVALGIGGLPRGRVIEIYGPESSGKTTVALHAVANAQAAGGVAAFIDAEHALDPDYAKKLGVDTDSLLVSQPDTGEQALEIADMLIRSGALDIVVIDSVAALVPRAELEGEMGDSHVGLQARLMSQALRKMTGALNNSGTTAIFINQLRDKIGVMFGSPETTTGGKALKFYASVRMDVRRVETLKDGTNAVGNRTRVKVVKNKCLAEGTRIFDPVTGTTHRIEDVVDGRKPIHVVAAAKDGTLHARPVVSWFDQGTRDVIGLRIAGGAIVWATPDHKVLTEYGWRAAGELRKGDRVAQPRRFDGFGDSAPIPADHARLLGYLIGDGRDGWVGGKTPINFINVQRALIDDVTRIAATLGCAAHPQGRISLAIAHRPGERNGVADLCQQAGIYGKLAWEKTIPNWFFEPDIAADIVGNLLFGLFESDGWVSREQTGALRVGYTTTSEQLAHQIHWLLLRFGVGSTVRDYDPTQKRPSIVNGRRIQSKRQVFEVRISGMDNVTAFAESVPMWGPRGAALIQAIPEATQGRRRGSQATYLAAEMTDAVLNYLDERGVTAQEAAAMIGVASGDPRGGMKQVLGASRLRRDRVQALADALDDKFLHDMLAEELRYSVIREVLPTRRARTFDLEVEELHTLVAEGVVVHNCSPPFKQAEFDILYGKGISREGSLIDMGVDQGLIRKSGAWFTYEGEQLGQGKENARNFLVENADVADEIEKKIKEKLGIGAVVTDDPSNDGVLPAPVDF
# Mtb hypoxia rep – Mtb hypoxia fluorescent reporter inhibition; M. tuberculosis hypoxia-regulated fluorescent reporter, fluorescence; fluorescence inhibition, % (no concentration beside the values); actives 0.1% (n = 300,000); AID 1159583; in the data active = fluorescence inhibition mostly above about 23%, no sharp cut-off; inactive = mostly below about 17%
# Mtb betalactam – beta-lactam sensitization of Mtb H37Rv; inhibition, % at 25 µM; actives 0.27% (n = 330,000); M. tuberculosis H37Rv growth with meropenem, percent inhibition; AID 434955; call rule not given here;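 also: growth measured after seven days incubation then overnight dye step; 0% = bacteria only wells and 100% = bacteria with antibiotic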
# PfHsp40 rescue – compounds rescuing yeast from Plasmodium falciparum HSP40 toxicity; S. cerevisiae expressing PfHsp40, growth rescue, ATP luminescence; actives 0.68% (n = 340,000); AID 504582; growth rescue, % at 12.5 µM; in the data active = growth rescue above about 28%, passing the limit was not always enough;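 also: yeast W303a lacking pdr1 and pdr3 grown in galactose medium; growth measured after three days at 30 °C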
# CCHF vOTU inh-1 – blocks the CCHF virus ovarian tumor domain protease; CCHFV vOTU protease, Pep-AMC fluorescence; inhibition, % at 11.5 µM; actives 0.55% (n = 370,000); AID 651958; also: 0% = vehicle wells with enzyme and 100% = no enzyme wells
# CCHF vOTU inh-2 – confirmation of CCHF virus vOTU protease inhibitors; AID 686976; actives 17% (n = 1,900); shares compounds with CCHF vOTU inh-1; inhibition, % at 11.5 µM; Recombinant CCHFV vOTU, Pep-AMC fluorescence
# * = called active by the depositor; ? = inconclusive; / = no result given; ! = repeats disagree. Rule as the data show it, unless noted: active = inhibition above about 30%; inactive = the rest.
SMILES,RecA intein inh,Mtb hypoxia rep,Mtb betalactam,PfHsp40 rescue,CCHF vOTU inh-1,CCHF vOTU inh-2
C=CC[C@@H](CC(=O)N[C@H](CO)Cc1ccccc1)C(=O)N[C@@H](COC(=O)[C@@H](CC=C)CC(=O)OC(C)(C)C)Cc1c[nH]c2ccccc12,/,/,-2,0,31*,-11
CCCCCCCCN1C(=O)[C@@H](CC(=O)NCCCOC)C[C@@]2(C(=O)OC)C1=C[C@H](C(C)(C)C)O[C@@H]2C,/,/,/,/,36*,12
COc1ccccc1N1CCN(C(=O)C2CCN(C(=O)c3ccccc3Cl)CC2)CC1,0,-2,4,-1,31*,-7
CN(C)c1ccc(C=c2c3ccccc3n3c2c2ccccc2[n+]3C)cc1,/,/,/,2,0,/
NC(=O)C1CC2(CC(c3cccc(NC(=O)C4CCC(=O)N4)c3)=NO2)CN1C(=O)c1ccc(Cl)cc1 (stereo unspecified),/,12,/,/,/,/
O=C(O)c1ccc(N/N=C/c2ccc(-c3ccccc3)cc2)cc1,14,/,/,0,9,/
Cc1ccc(C(=O)N2CCCC(Nc3ccc(F)cc3)C2)cc1C (stereo unspecified),0,9,?,1,30*,4
CC(=O)c1c(C)oc2c1cc(O)c1ccccc12,0,6,4,0,7,/
Oc1ccccc1CNc1cccc2cccnc12,4,3,-1,1,52*,91*
CCOC(=O)C1C2COc3ccc(Br)cc3C2N2C(=O)c3cc(OC)c(OC)cc3NC(=O)[C@@]12C (stereo partly specified),/,-5,/,/,/,/
Cc1cccc(Nc2nc(N)c([N+](=O)[O-])c(N3CCN(C)CC3)n2)c1,3,3,5,-1,2,/
COC(=O)C1=C(c2ccc(F)cc2F)CC2CCC1N2C(=O)N1CCCC1 (stereo unspecified),/,4,/,/,/,/
CC(C)(C)C(=O)[C@@H]1[C@@H]2C(=O)N(C3CCCCC3)C(=O)[C@@H]2[C@H]2c3ccccc3C=CN12,/,8,3,1,33*,13
COc1cc(N)c2ncccc2c1Br,/,6,/,1,105*,25
O=C(CN1C(=O)N/C(=C\c2ccccc2OCc2ccc(C(=O)O)cc2)C1=O)Nc1ccc(F)cc1,2,-11,4,1,32*,-12
Cc1ccc(S(=O)(=O)NC(=O)Cn2nnc(-c3ccccc3)c2COc2ccc3ccccc3c2)cc1,/,/,/,/,34*,2
C/C(CC(=O)Nc1ccccn1)=N\NC(=O)c1ccccc1,11,/,0,/,/,/
Cc1ccc(C=Nc2sc(Cc3ccccc3)c(C)c2C(N)=O)o1,/,10,/,/,/,/
CC(C)C[C@@H](CN1CCC[C@@H]1CN1C(=S)NC[C@@H]1Cc1ccc(O)cc1)N1C[C@H](Cc2ccc(O)cc2)N(CC2CCCCCC2)C1=S,/,/,/,/,32*,-17
Cn1ccc(C=N/N=C2/NC(=O)CS2)n1,/,6,/,/,/,/
COC(=O)CSc1nnc(CNc2ccc(OC)cc2)n1C,-5,3,26,-1,39*,-22
COC(=O)C1=C(C)N(Cc2ccccc2)C(=NCc2cccc(C(F)(F)F)c2)N[C@H]1c1cccc(F)c1,12,/,0,5,31*,10
Cc1cccc(C(=O)NC(=S)Nc2ccccc2C(=O)O)c1,-1,4,-3,1,-1,/
CC(C)(C)c1cc(NCc2ccccn2)n2ncc(-c3ccc(Cl)cc3)c2n1,1,7,99,-1,-3,/
COc1cc(C)ccc1Oc1nc(-c2ccccc2O)nc2ccccc12,0,-15,-3,0,32*,-1
SMILES,RecA intein inh,Mtb hypoxia rep,Mtb betalactam,PfHsp40 rescue,CCHF vOTU inh-1,CCHF vOTU inh-2
Cc1nnc(N/N=C/c2cc([N+](=O)[O-])c(N3CCC(C)CC3)cc2N2CCC(C)CC2)n1N,21,/,97,0,96*,-3
O=C1N=C(N2CCCC2)SC1=Cc1cccc(Br)c1,/,-4,/,/,/,/
CCCCC[C@@H](C)N1C[C@@H](COCc2ccccc2)Oc2cc(N3CCC[C@@H]3CO)ccc2S1(=O)=O,/,/,/,/,35*,8
Cc1sc2nc(SCC(=O)NCc3ccco3)n(C)c(=O)c2c1C,-4,16,0,0,3,/
CC1(C)Cc2c(c(-c3ccco3)[nH]c(=O)c2C#N)CS1,-23,5,-6,-2,32*,-6
COC1=C(Br)C(=O)c2nc(C)ccc2C1=O,/,/,/,/,115*,83*
Cc1ccc(OCC(=O)NN=Cc2c(C)[nH]n(-c3ccccc3)c2=O)c([N+](=O)[O-])c1,/,2,/,/,/,/
CCC(C)C(CNC)NCC(Cc1ccc(O)cc1)NCC(C)(C)C (stereo unspecified),/,5,/,/,/,/
O=C(O)CN1C(=O)/C(=C\c2cc(Br)ccc2OCc2ccc(F)cc2)SC1=S,10,-1,1,21,31*,25
CCN1CCN(Cc2oc(CO)cc(=O)c2O)CC1,-2,6,-12,0,-3,/
c1coc(-c2nc(-c3ccco3)c(-c3ccco3)nc2-c2ccco2)c1,/,1,-7,1,35*,-14
Cc1cccc(C(=O)N[C@@H](C)C(=O)N2CCN(c3ncccn3)CC2)c1,/,12,-4,-1,34*,-27
Cc1cc2c(cc1C)C(=O)C(Br)=C(N)C2=O,/,-11,/,-1,78*,57*
FC(F)(F)c1cnc(NN=Cc2ccncc2)c(Cl)c1,/,2,/,/,/,/
CCOc1ccc(NC(=O)CNS(=O)(=O)c2c(C)cc(C)cc2C)cc1,4,6,-4,-1,43*,-16
CC(O)C1CNC(=O)C(=O)N1CCc1cc(C(F)(F)F)cc(C(F)(F)F)c1 (stereo unspecified),/,22,/,/,/,/
COc1ccc(OC)c(-c2nnc3n2N=C(c2ccc(OC)c(OC4CCCC4)c2)CS3)c1,/,7,24,2,32*,23
CCC(=O)OC1CCC2C3CCC4CC(=O)C=CC4(C)C3CCC12C (stereo unspecified),/,8,/,-3,30*,10
NC1=NCC(c2ccccc2)N1CCc1cccc(F)c1 (stereo unspecified),/,-11,/,/,/,/
CNc1ccc2oc(C[C@H]3O[C@@]4(CC[C@H]3C)O[C@H]([C@H](C)C(=O)c3ccc[nH]3)[C@H](C)C[C@H]4C)nc2c1C(=O)O,-39,/,97,143*,54*,-36
Cc1ccc(C=NNc2cccc(C(=O)O)c2)s1,/,10,/,/,/,/
Clc1ccc(C(c2ccc(Cl)cc2)n2cc[n+](CC(OCc3ccc(Cl)cc3Cl)c3ccc(Cl)cc3Cl)c2)cc1 (stereo unspecified),/,/,100,-1,41*,25
Cc1cccc(C)c1-n1cccc1/C=C1/C(=N)N2C(=NC1=O)SN=C2S(C)(=O)=O,15,7,5,2,35*,23
COc1ccc(C=NN(C)C2=NS(=O)(=O)c3ccccc32)cc1OC,/,-2,/,/,/,/
COc1ccc(N2C(=O)NC(=O)/C(=C/c3cccc(OC(=O)c4cccs4)c3)C2=O)cc1Cl,10,6,?,/,9,/
CC(=O)OC1CC2CCC3C(CC[C@@]4(C)C3CC([N+]3(C)CCCCC3)C4OC(C)=O)[C@@]2(C)CC1[N+]1(C)CCCCC1 (stereo partly specified),/,3,/,/,/,/
COc1cc(C=NNC(=O)c2cccnc2)cc(Br)c1O,/,14,/,/,/,/
